Tests used:
Conditions in all cases: concentration: 1 μM, replicates: in singlicate; n = 1
[1] = tested on: T1, RSK4(Kin.Dom.1-N-terminal)
T1 construct: gene RPS6KA6

[2] = tested on: T2, RSK4(Kin.Dom.2-C-terminal)
T2 construct: gene RPS6KA6

S6K1 = tested on: S6K1
SBK1 = tested on: SBK1
SGK2 = tested on: SGK2
SGK3 = tested on: SGK3
SGK = tested on: SGK
SIK2 = tested on: SIK2
SIK = tested on: SIK
SLK = tested on: SLK
SNARK = tested on: T3, SNARK
T3 construct: gene NUAK2

SNRK = tested on: SNRK
SRC = tested on: SRC
SRMS = tested on: SRMS
SRPK1 = tested on: SRPK1
SRPK2 = tested on: SRPK2
SRPK3 = tested on: SRPK3
STK16 = tested on: STK16
STK33 = tested on: STK33
STK35 = tested on: STK35
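Note: KINOMEscan kinase panel screen.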

| SMILES | %Inh [1] | %Inh [2] | %Inh (S6K1) | %Inh (SBK1) | %Inh (SGK2) | %Inh (SGK3) | %Inh (SGK) | %Inh (SIK2) | %Inh (SIK) | %Inh (SLK) | %Inh (SNARK) | %Inh (SNRK) | %Inh (SRC) | %Inh (SRMS) | %Inh (SRPK1) | %Inh (SRPK2) | %Inh (SRPK3) | %Inh (STK16) | %Inh (STK33) | %Inh (STK35) |
| --- | --- | --- | --- | --- | --- | --- | --- | --- | --- | --- | --- | --- | --- | --- | --- | --- | --- | --- | --- | --- |
| Fc1cc(Cl)ccc1Nc1ccnc2cc(-c3ccc(CN4CCSCC4)o3)ccc12 [GW560106] | 0% | 87% | 0% | 0% | 0% | 0% | 0% | 81% | 97.2% | 65% | 0% | 0% | 99% | 21% | 42% | 23% | 0% | 0% | 20% | 20% |
| CN(C)CCNS(=O)(=O)c1ccc(-c2ccnc3[nH]ccc23)cc1 [GSK977620] | 25% | 22% | 32% | 47% | 0% | 32% | 4% | 11% | 14% | 71% | 73% | 0% | 6% | 0% | 45% | 0% | 0% | 62% | 66% | 15% |
| CCOc1nccc(-c2c(-c3ccc(F)cc3)ncn2C2CCNCC2)n1 [SB-249175] | 41% | 83% | 16% | 46% | 34% | 12% | 29% | 4% | 2% | 71% | 82% | 21% | 0% | 34% | 8% | 19% | 1% | 0% | 4% | 0% |
| Fc1cc(Cl)ccc1Nc1ccnc2cc(-c3ccc(CN4CCOCC4)o3)ccc12 [GW560109] | 0% | 90.3% | 26% | 37% | 6% | 0% | 0% | 100% | 97.4% | 32% | 0% | 7% | 99.2% | 15% | 35% | 0% | 10% | 0% | 6% | 92.1% |
| CN(C)CCOc1ccc(-c2cc(-c3ccc(Cl)c(O)c3)c(-c3ccncc3)[nH]2)cc1.Cl.Cl [SB-684387] | 0% | 25% | 6% | 12% | 10% | 20% | 24% | 27% | 4% | 98% | 9% | 9% | 92.2% | 3% | 0% | 30% | 0% | 14% | 0% | 0% |
| COC(=O)Nc1nc2cc(Oc3ccc(NC(=O)Nc4cccc(SC)c4)cc3)ccc2[nH]1.Cl [GW697999] | 0% | 0% | 9% | 0% | 0% | 8% | 11% | 0% | 0% | 33% | 7% | 0% | 61% | 0% | 38% | 17% | 0% | 3% | 0% | 0% |
| c1ccc(Oc2ccc(Nc3ccnc4cc(-c5ccc(CN6CCCCC6)o5)ccc34)cc2)nc1 [GW567143] | 0% | 1% | 6% | 25% | 6% | 0% | 0% | 70% | 97.4% | 36% | 9% | 0% | 37% | 94.2% | 0% | 0% | 20% | 0% | 99.9% | 59% |
| Nc1ncc(-c2cn[nH]c2)c2scc(-c3ccc4c(c3)CCN4C(=O)Cc3ccccc3)c12 [GSK2593067] | 0% | 0% | 8% | 0% | 0% | 0% | 0% | 0% | 59% | 73% | 10% | 0% | 69% | 59% | 44% | 0% | 0% | 0% | 2% | 0% |
| Cn1cc(-c2ccc3c(c2)CCN3C(=O)Cc2cc(F)cc(F)c2F)c2c(N)ncnc21 [GSK2634140] | 0% | 0% | 17% | 16% | 4% | 0% | 0% | 0% | 8% | 60% | 28% | 8% | 10% | 0% | 34% | 0% | 0% | 0% | 0% | 0% |
| CC(C)(C)c1ccc(C(=O)Nc2cn3cc(-n4ccnc4)ccc3n2)cc1 | 29% | 0% | 8% | 0% | 11% | 60% | 2% | 10% | 9% | 6% | 79% | 16% | 0% | 0% | 0% | 0% | 0% | 19% | 0% | 0% |

— paper PMC5540273 (PLoS ONE, 2017)
